Test results published in the supplement of paper PMC6555819.

Columns and labels:
Assay in all cases: PBM binding z-score (relative to random genomic background probes); higher = stronger binding; sequences stand for … in GC…GCGATTGACAGCGTAGAATGAAGG
[1] = system: PPARg:RXRa DBDmut IVT, anti-RXR (DBD mutation: RXRa K156A/R161A, NR concentration 270 nM, RXRa partner concentration 90 nM)
Summary of the method: (§1)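 Custom Agilent 4×180K protein-binding microarrays carried double-stranded probes, each with a 34-nt variable region. These regions held direct-repeat seeds, single-nucleotide variants, half-site ablations and random human genomic background sequences. Ligand-free nuclear receptor dimers were incubated on the arrays for 1 h, antibodies against each partner (one per run) detected binding, and scanned fluorescence was regression-normalized. Binding z-scores take the random background probes as reference.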

[2] = system: PPARg:RXRa IVT, anti-PPARg (NR concentration 270 nM, RXRa partner concentration 90 nM)
Summary of the method: as §1

[3] = system: PPARg DBDmut:RXRa IVT, anti-PPARg (DBD mutation: PPARg1 K132A/R137A, NR concentration 270 nM, RXRa partner concentration 90 nM)
Summary of the method: as §1

[4] = system: PPARg DBDmut IVT, anti-PPARg (DBD mutation: PPARg1 K132A/R137A, NR concentration 270 nM)
Summary of the method: as §1

[5] = system: PPARg homodimer (NR concentration 180 nM)
Summary of the method: as §1

[6] = system: PXR:RXRa (NR concentration 270 nM, RXRa partner concentration 90 nM)
Summary of the method: as §1

[7] = system: PXR homodimer (NR concentration 270 nM)
Summary of the method: as §1

[8] = system: RARa:RXR (NR concentration 270 nM, RXRa partner concentration 90 nM)
Summary of the method: as §1

[9] = system: RARa homodimer (NR concentration 270 nM)
Summary of the method: as §1

[10] = system: RARb:RXRa (NR concentration 270 nM, RXRa partner concentration 90 nM)
Summary of the method: as §1

Sequence | PBM binding z-score [1] | PBM binding z-score [2] | PBM binding z-score [3] | PBM binding z-score [4] | PBM binding z-score [5] | PBM binding z-score [6] | PBM binding z-score [7] | PBM binding z-score [8] | PBM binding z-score [9] | PBM binding z-score [10]
TCGAGTAGGTTACCAATGGGTCATTCAGCTTTCT | 3.45 | 2.82 | 0.364 | -0.28 | 1.39 | 1.88 | -0.563 | 2.5 | -0.538 | 1.77
ACATGTAGGTTATCGGGTCATTCAGTTTGCGCAT | 6.89 | 6.82 | 3.46 | 3.12 | 5.01 | 4.02 | 6.61 | 3.88 | 2.25 | 2.61
CCTTACGGGTCAAGGTTAAAGCACGGGTGGTACG | 1.83 | 3.82 | 0.996 | 0.275 | 3.27 | 3.65 | 0.419 | 4.78 | 1.39 | 4.12
GGAACGAGGGCAAGTTGCTAGCAGAGTTTGATGG | 3.85 | 2.46 | -0.00966 | -0.739 | -0.336 | 0.59 | 0.303 | 0.0596 | -0.257 | 2.52
CCGTCTGGGGCAAAGGTTACCATACTCAGTACGA | 3.2 | 5.43 | -0.238 | -0.231 | 1.64 | 2.45 | -0.428 | 4.24 | -0.0466 | 2.5
GCATTTAGGTAATACAAGGTGAAAGTCCGATTGT | 3.13 | 2.5 | 1.39 | 0.568 | 0.826 | 0.319 | 0.3 | 0.911 | 0.039 | 0.715
GCTGCTAGGTCAACTCATGGTCAGCTAAAGCTCG | 4.52 | 4.36 | -0.224 | 0.163 | 1.2 | 1.83 | -0.544 | 2.76 | 0.409 | 4.46
AATATTAGTTGACTTAGGGCAACCGATACGACGC | 0.114 | 0.435 | 1.41 | 0.654 | 0.835 | 0.143 | 0.976 | 0.751 | 1.92 | 0.721
GCAGACAGGTGAAAAGCAGGTAACTCAGGGTGGC | 0.172 | 0.778 | -0.581 | -1.28 | -0.799 | -0.441 | -0.329 | 0.143 | -0.401 | 0.42
CCTTACGGGTCACGAGGTTATCGCACGACGAGCG | 4.34 | 5.24 | 1.36 | 0.803 | 3.23 | 4.75 | 0.615 | 6.45 | 0.798 | 4.5
TCATATAGGTAAATAGGTGAAAGTCCGTAAGTTA | 5.74 | 6.26 | 1.25 | 1.38 | 1.18 | 1.13 | 0.363 | 1.44 | 1.54 | 0.905
CGAACTAGGTAAGAACAGGACAGTGAAGGATGAT | 3.73 | 2.52 | 0.465 | 0.0684 | 0.00147 | -0.257 | -0.137 | -0.362 | -0.184 | -0.143
GCTGCTACGTCAGGTTGGTCAGCTAACGGGTACG | -0.264 | -0.651 | -0.712 | -1.19 | -0.583 | -0.691 | -0.732 | -0.51 | -1.16 | -0.154
CGTCCAAGGACATAGGAGGTCAGTGAAGACAGAT | 0.24 | 1.36 | -0.861 | -1.72 | 1.48 | 2.07 | 0.81 | 2.11 | 0.692 | 2.76
ATCTCTAGGTAAAGGTTCAGTGAATCCCGAGGAT | 2.8 | 3.07 | 1.06 | 0.461 | 0.615 | 0.795 | 0.0698 | 0.886 | 0.514 | 1.32
ATATGTAGGCTAGCTGGGGTCATTCAGACTAGGC | 4.55 | 3.66 | 1.11 | 0.266 | 1.81 | 5.32 | 2.19 | 5.28 | 0.344 | 2.28
AATACAGGATCATCGTAGGCCAGAGTACGCACAG | -0.0409 | 0.414 | 0.728 | 0.381 | 0.342 | 0.111 | 0.257 | 0.723 | 0.87 | 0.16
CGAACTCGGTCATTGACAGGACAGTGAATAGTAA | 2.98 | 2.26 | -0.213 | -0.299 | 0.0566 | 0.137 | -0.233 | 0.436 | -0.219 | 2.14
CAAACTAGGTCACGCAAGGTCAAAGTCGAATGAC | 8.48 | 9.3 | 4.39 | 5.78 | 5.5 | 7.23 | 3.2 | 6.68 | 4.04 | 5.5
GCTATTTGGTCAGTAAAAGGTCACACACCGGTCG | 1.19 | 3.03 | 0.901 | 1.1 | 3.8 | 5.12 | 1.46 | 5.67 | 2.38 | 4.45
AATACAGGGTCATCGTAGGCCAGCGTACGCACAG | 2.7 | 4.3 | 1.13 | 2.04 | 1.67 | 4.77 | 0.406 | 4.77 | 0.478 | 4.55
TCTATTAGTTGAAGGGCAAACGACGAGTCCGTTT | 2.81 | 0.694 | 0.606 | 0.592 | 1.18 | 1.25 | 1.12 | 1.22 | 1.02 | 1.72
CGTCCAAGGTCAAAGAGGTCAGTGAATGCCGAGT | 3.99 | 4.53 | 0.213 | -0.987 | 5.13 | 6.71 | 12.7 | 6.05 | 1.8 | 5.48
TCTATTAGTTGAAGGGCAACCGCCGAGTCCGTTT | 2.32 | 0.783 | 0.465 | 1.32 | 1.11 | 0.779 | 0.698 | 0.905 | 1.14 | 1.74
